# Results filed as inconclusive are left out. Activity calls are given as the source filed them. Calls follow the shape of the dose curve; as a rule, active = well fitted curve in the direction sought with a large enough effect; inconclusive = small, poorly fitted or top-dose-only effect, or another doubt; inactive = no such curve, though single readings can be large; an effect the other way counts as inactive or inconclusive. Where a SMILES comes first, the peptide text is derived from it. The star is where a group is joined. AMC = Cc1cc(=O)oc2cc(N*)ccc12; Cbz = O=C(OCc1ccccc1)*
# Key:
# [1] = molecular target: Catechol O-methyltransferase (Homo sapiens) (UniProt P21964); assay: Confirmatory Screen for Target Class Profiling of Small Molecule Inhibitors of Methyltransferases (AID 1745852); conditions: MTase-Glo luminescence, SAH detection, recombinant enzyme; measured here: COMT max response; stronger effect = lower value; as to activity change, negative = inhibition: % is scaled to controls: 0 for no effect and ±100 for the full control effect
# [2] = molecular target: Guanidinoacetate N-methyltransferase (Homo sapiens) (UniProt Q14353); assay: as above; conditions: MTase-Glo luminescence, SAH detection, recombinant enzyme; activity change, negative = inhibition: at 57.3 µM (top of the series) unless noted
# [3] = molecular target: Nicotinamide N-methyltransferase (Homo sapiens) (UniProt P40261); assay: as above; conditions: MTase-Glo luminescence, SAH detection, recombinant enzyme; measured here: NNMT max response; stronger effect = lower value
# [4] = molecular target: Phenylethanolamine N-methyltransferase (Homo sapiens) (UniProt P11086); assay: as above; conditions: MTase-Glo luminescence, SAH detection, recombinant enzyme; measured here: PNMT max response; stronger effect = lower value
# [5] = molecular target: Rap guanine nucleotide exchange factor 3 (Homo sapiens) (UniProt O95398); assay: Confirmatory qHTS for antagonist of cAMP-regulated guanine nucleotide exchange factor 3 (EPAC1) (AID 1645880); conditions: EPAC1 Rap1B-BODIPY-GDP exchange, fluorescence; also: potency is read from the fitted curve at half-maximal effect; nearly all actives have a fitted effect of over 55% in size
# Source text: Assay Provider (PI): Xiaodong Cheng Ph.D. The University of Texas Medical Branch, […], TX MLPCN Grant: NS066510 In multi-cellular eukaryotic organisms, the effects of cAMP are transduced by two ubiquitously-expressed intracellular cAMP receptors, the classic protein kinase A/cAMP-dependent protein kinase (PKA/cAPK) and the more recently discovered exchange protein directly activated by cAMP/cAMP-regulated guanine nucleotide exchange factor (EPAC/cAMP-GEF). Both PKA and EPAC are ubiquitously expressed in all tissues, and an increase in intracellular cAMP levels will lead to the activation of both PKA and EPAC. Therefore, careful dissections of the individual role and relative contribution of EPAC and PKA within the overall cAMP signaling in various model systems are critical for further elucidating the mechanism of cAMP signaling. To date no EPAC-specific antagonists and agonist, as well as isoform-specific agonists have been reported, and developing EPAC-specific pharmacological probes to determine the physiological functions that EPAC play in the overall cAMP-mediated signaling remains a major challenge within the research field. […] This qHTS will be used to screen the Molecular Libraries Small Molecule Repository (MLSMR) as a concentration-titration series using the NCGC unique quantitative screening (qHTS) platform to find activators for EPAC1. […] Activators are identified by monitoring the change in fluorescence signal as the exchanged free BODIPY-GDP has a reduced fluorescence compared to Rap1-bound BODIPY-GDP. […]
# Briefly, three uL of reagents (100 nM EPAC1, 250 nM RAP1B-BODIPY-GDP, 50 uM GDP) were dispensed into a 1536-well Greiner black solid-bottom medium binding assay plate. […] The assay plates were read at 5 minute intervals for 30 minutes in the ViewLux plate reader using 480nm excitation and 540nm emission filters. […]
# [6] = molecular target: Rap guanine nucleotide exchange factor 3 (Homo sapiens) (UniProt O95398); assay: Confirmatory qHTS for agonist of cAMP-regulated guanine nucleotide exchange factor 3 (EPAC1) (AID 1645881); conditions: EPAC1 Rap1B BODIPY-GDP exchange fluorescence, 100% = cAMP control response; series mostly up to 154 µM;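 also: EPAC1 catalysed release of BODIPY-GDP from Rap1B seen as fluorescence loss; nearly all actives have a fitted effect of over 75% in size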
# [7] = molecular target: Rap guanine nucleotide exchange factor 4 (Homo sapiens) (UniProt Q8WZA2); assay: Confirmatory qHTS for agonist of cAMP-regulated guanine nucleotide exchange factor 4 (EPAC2) (AID 1645884); conditions: EPAC2 GEF activity, Rap1B-BODIPY-GDP fluorescence, percent relative to cAMP agonist control; series mostly up to 154 µM;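 also: nucleotide exchange releases bodipy-GDP from Rap1 and this lowers its fluorescence; % is scaled to controls: 0 for no effect and ±100 for the full control effect; nearly all actives have a fitted effect of over 65% in size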
# [8] = molecular target: Rap guanine nucleotide exchange factor 4 (Homo sapiens) (UniProt Q8WZA2); assay: Confirmatory qHTS for antagonist of cAMP-regulated guanine nucleotide exchange factor 4 (EPAC2) (AID 1645885); conditions: EPAC2 Rap1B-BODIPY-GDP exchange fluorescence, biochemical; series mostly up to 12.7 µM; also: nearly all actives have a fitted effect of over 25% in size; as to activity change, negative = inhibition: % is scaled to controls: 0 for no effect and ±100 for the full control effect
# [9] = molecular target: Rap guanine nucleotide exchange factor 3 (Homo sapiens) (UniProt O95398); assay: Counterscreen qHTS for antagonist of cAMP-regulated guanine nucleotide exchange factor 3 (EPAC1) (AID 1645888); conditions: Rap1B-BODIPY-GDP nucleotide exchange, fluorescence; series mostly up to 154 µM;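 also: fluorescence loss as bound BODIPY-GDP is released from Rap1B; % of control where 0% means no effect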
# In short: (§1)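 Measured: fluorescence of BODIPY-GDP bound to Rap1B, which falls as exchange proceeds. Conditions include 50 uM competing GDP, 5 and 30 min reads, and a later cAMP challenge for antagonist detection.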
# [10] = molecular target: Rap guanine nucleotide exchange factor 3 (Homo sapiens) (UniProt O95398); assay: Counterscreen qHTS for agonist of cAMP-regulated guanine nucleotide exchange factor 3 (EPAC1) (AID 1645889); conditions: EPAC1 Rap1B-BODIPY-GDP exchange, fluorescence; series mostly up to 154 µM; also: % of control where 0% means no effect; nearly all actives have a fitted effect of over 40% in size
# In short: as §1
# Chain of Phenylethanolamine N-methyltransferase (Homo sapiens) (P11086 whole entry, looked up): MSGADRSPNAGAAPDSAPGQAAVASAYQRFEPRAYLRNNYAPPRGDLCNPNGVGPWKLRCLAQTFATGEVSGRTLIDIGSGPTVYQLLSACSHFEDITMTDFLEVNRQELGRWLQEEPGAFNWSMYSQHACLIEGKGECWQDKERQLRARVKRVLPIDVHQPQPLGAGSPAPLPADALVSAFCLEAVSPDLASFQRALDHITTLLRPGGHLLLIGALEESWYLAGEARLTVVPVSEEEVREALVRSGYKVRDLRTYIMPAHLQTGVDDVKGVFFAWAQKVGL
# Chain of Catechol O-methyltransferase (Homo sapiens) (P21964 whole entry, looked up): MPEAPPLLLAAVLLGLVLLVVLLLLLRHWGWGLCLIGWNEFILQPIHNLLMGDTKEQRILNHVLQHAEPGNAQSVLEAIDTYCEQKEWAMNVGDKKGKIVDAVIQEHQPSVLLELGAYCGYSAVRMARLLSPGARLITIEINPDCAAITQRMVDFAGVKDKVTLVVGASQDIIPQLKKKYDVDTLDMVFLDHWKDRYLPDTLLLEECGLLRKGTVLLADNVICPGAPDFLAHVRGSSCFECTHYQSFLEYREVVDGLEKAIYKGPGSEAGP
# Chain of Rap guanine nucleotide exchange factor 4 (Homo sapiens) (Q8WZA2 whole entry, looked up): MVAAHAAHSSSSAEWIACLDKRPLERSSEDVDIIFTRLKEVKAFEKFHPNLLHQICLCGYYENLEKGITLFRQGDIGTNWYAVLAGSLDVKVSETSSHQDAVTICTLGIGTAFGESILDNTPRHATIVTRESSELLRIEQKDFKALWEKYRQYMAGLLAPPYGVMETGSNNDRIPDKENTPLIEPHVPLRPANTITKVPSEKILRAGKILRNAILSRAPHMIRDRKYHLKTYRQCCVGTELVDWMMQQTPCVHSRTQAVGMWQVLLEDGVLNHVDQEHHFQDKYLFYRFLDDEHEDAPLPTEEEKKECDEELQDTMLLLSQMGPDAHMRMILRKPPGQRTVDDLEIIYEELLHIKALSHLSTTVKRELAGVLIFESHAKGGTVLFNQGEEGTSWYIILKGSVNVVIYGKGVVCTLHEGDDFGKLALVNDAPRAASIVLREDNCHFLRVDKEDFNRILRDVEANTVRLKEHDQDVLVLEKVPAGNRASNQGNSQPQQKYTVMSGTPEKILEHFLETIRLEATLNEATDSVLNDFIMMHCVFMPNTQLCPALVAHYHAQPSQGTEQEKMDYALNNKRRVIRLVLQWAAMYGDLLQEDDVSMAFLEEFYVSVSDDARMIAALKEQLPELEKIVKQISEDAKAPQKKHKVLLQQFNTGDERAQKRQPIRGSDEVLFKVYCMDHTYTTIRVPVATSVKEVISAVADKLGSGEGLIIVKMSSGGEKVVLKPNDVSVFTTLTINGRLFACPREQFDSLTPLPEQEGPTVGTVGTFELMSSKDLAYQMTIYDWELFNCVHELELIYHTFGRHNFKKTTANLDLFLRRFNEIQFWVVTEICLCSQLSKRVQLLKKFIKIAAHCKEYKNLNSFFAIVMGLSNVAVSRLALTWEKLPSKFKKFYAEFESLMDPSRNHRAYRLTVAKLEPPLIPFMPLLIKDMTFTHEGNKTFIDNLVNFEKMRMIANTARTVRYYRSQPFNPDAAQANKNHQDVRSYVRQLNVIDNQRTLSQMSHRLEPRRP
# Chain of Nicotinamide N-methyltransferase (Homo sapiens) (P40261 whole entry, looked up): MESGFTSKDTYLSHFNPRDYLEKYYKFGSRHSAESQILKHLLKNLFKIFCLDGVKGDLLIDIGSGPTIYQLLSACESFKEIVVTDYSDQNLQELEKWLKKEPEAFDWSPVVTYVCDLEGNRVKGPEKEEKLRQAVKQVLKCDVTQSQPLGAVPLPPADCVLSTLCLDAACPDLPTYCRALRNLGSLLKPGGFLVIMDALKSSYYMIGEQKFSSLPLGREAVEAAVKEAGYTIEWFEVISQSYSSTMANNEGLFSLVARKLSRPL
# Chain of Rap guanine nucleotide exchange factor 3 (Homo sapiens) (O95398 whole entry, looked up): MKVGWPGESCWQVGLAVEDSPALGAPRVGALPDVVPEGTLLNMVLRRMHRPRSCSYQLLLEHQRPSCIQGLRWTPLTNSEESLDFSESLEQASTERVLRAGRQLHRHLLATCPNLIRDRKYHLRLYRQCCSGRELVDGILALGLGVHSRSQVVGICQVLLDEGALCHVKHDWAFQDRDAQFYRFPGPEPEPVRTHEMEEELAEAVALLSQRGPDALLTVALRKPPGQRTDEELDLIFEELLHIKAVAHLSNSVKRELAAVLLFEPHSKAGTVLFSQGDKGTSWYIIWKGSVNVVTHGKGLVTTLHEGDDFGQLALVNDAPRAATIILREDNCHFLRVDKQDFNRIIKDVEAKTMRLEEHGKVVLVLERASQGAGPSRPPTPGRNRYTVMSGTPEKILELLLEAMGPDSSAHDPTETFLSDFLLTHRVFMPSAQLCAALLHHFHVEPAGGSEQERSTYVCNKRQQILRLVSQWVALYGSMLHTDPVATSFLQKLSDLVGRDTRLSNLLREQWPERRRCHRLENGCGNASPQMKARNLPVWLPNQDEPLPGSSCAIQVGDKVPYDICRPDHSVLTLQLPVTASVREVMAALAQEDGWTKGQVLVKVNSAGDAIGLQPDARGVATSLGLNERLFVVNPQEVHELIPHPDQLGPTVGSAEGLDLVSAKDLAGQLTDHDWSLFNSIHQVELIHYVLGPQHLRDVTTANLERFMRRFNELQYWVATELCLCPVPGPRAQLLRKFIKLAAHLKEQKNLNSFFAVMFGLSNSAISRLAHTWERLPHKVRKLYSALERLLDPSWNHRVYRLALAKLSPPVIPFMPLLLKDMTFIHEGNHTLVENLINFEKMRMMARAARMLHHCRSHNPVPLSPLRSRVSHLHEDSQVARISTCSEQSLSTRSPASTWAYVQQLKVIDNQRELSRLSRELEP
compound,measurement,setting,value
Cc1cc(=O)oc2cc(NC(=O)[C@H](CCC(=O)O)NC(=O)[C@H](CC(C)C)NC(=O)[C@H](CC(C)C)NC(=O)OCc3ccccc3)ccc12 (Cbz-Leu-Leu-Glu-{AMC}),activity,[1],-1.08%
same,"activity change, negative = inhibition",[2],0%
same,activity,[3],-71.3%
same,activity,[4],-1.44%
Cc1ccc([C@@H]2CC=C(C(=O)O)[C@H](c3ccc(C(C)(C)C)cc3)N2S(=O)(=O)c2ccc(C)cc2)cc1,Potency,[5],50.1 µM (active)
same,outcome,[6],inactive
same,activation,[7],5.81% [at 17.1 µM] (inactive)
same,outcome,[8],inactive
same,"activity change, negative = inhibition",[9],-12.2% [at 30.8 µM] (inactive)
same,activation,[10],14.8% [at 30.8 µM] (inactive)
CSC(=O)OCC1=C[C@@H]2OC(=O)C3=CO[C@@H](O[C@@H]4O[C@H](CO)[C@@H](O)[C@H](O)[C@H]4O)[C@H]1[C@@H]32,activity,[1],-58.6%
same,"activity change, negative = inhibition",[2],-9.29% [at 29.8 µM]
same,activity,[3],-7.9%
same,activity,[4],-7.61%
Cc1cc(C)c2nc(-c3ccccn3)cc(C(=O)Nc3ccc(S(=O)(=O)Nc4onc(C)c4C)cc3)c2c1,outcome,[6],inactive
same,outcome,[7],inactive
same,outcome,[8],inactive; activator; fitted 7.5686 uM
same,outcome,[9],inactive
CC1=CCC(O)C2(C)CCC3C(C)C(=O)OC3C12 (configuration not stated),activity,[1],-77%
same,"activity change, negative = inhibition",[2],0%
same,activity,[3],2.91%
same,activity,[4],-2.6%
COC(=O)[C@H](Cc1cccc(C(=N)N)c1)[C@@H](C)NC(=O)c1ccc(-c2cc[n+]([O-])cc2)cc1,activity,[1],-6.84%
same,"activity change, negative = inhibition",[2],0%
same,activity,[3],1.87%
same,activity,[4],-2.03%
CC(=O)OC/C(=C/C(=O)O)CC[C@@H]1C(CO)=CC[C@@H]2C(C)(C)CCC[C@@]12C,activity,[1],-82.3%
same,"activity change, negative = inhibition",[2],-4.99%
same,activity,[3],-8.71%
same,activity,[4],-5.03%
O=C(O)CC1(O)C(=O)Nc2ccccc21 (configuration not stated),activity,[1],0%
same,"activity change, negative = inhibition",[2],0% [at 85.7 µM]
same,activity,[3],4.18%
same,activity,[4],-0.0725%
COc1cc(C2Oc3c(OC)cc(/C=C/C(=O)OC4CC(O)(C(=O)O)CC(O)C4O)cc3C2CO)ccc1O (configuration not stated),activity,[1],-71.9%
same,"activity change, negative = inhibition",[2],-2.32% [at 29.8 µM]
same,activity,[3],-1.14%
same,activity,[4],-2.58%
CC(C)N(CCCNC(=O)Nc1ccc(C(C)(C)C)cc1)C[C@H]1O[C@@H](n2ccc3c(N)ncnc32)[C@H](O)[C@@H]1O,activity,[1],-14.9%
same,"activity change, negative = inhibition",[2],-7.92%
same,activity,[3],-18.1%
same,activity,[4],-18.6%
CC(=O)OC/C(=C/C(=O)O)CC[C@@H]1C(C)=CC(=O)[C@@H]2C(C)(C)CCC[C@@]12C,activity,[1],-62.3%
same,"activity change, negative = inhibition",[2],0%
same,activity,[3],-1.14%
same,activity,[4],-1.13%
CCc1nnc(NS(=O)(=O)c2ccc(NC(=S)NC(=O)/C=C/c3ccc(F)cc3)cc2)s1,Potency,[5],37.9 µM (active)
same,outcome,[6],inactive
same,outcome,[7],inactive
same,outcome,[9],inactive
same,outcome,[10],inactive
C=C1CC/C=C(/CO)C(=O)C[C@@H]2[C@@H]1C[C@@]2(C)COC(C)=O,activity,[1],-65.6%
same,"activity change, negative = inhibition",[2],0%
same,activity,[3],0.048%
same,activity,[4],1.6%
CCOc1ccc(-c2cc(NC(=O)c3c(F)cccc3F)c(C(=O)O)s2)cc1,Potency,[5],9.53 µM (active)
same,outcome,[6],inactive
same,outcome,[7],inactive
same,outcome,[8],inactive
same,outcome,[9],inactive
same,outcome,[10],inactive
same,activity,[1],-2.79%
same,"activity change, negative = inhibition",[2],0.993%
same,activity,[3],-5.18%
same,activity,[4],-2.03%
O=C(O)c1cccc(CN2C(=O)/C(=C(\c3ccccc3)c3ccc(Cl)cc3)c3ccccc32)c1,activity,[1],-6.02%
same,"activity change, negative = inhibition",[2],-1.74%
same,activity,[3],-41.9%
same,activity,[4],-8.16%
CC(=O)c1c(C)cccc1O[C@@H]1O[C@H](CO)[C@@H](O)[C@H](O)[C@H]1O,activity,[1],-68.9%
same,"activity change, negative = inhibition",[2],-2.96%
same,activity,[3],-4.15%
same,activity,[4],-3.91%
CC1(C)CC[C@]2(C(=O)O[C@@H]3O[C@H](CO)[C@@H](O)[C@H](O)[C@H]3O)CC[C@]3(C)C(=CCC4[C@@]5(C)C[C@@H](O)[C@H](O)[C@@](C)(CO)C5[C@H](O)C[C@]43C)C2[C@@H]1O (some centres not stated),activity,[1],-79.3%
same,"activity change, negative = inhibition",[2],0% [at 19.1 µM]
same,activity,[3],4%
same,activity,[4],3.8%
COc1cc(/C=C/C(=O)OCC2OC(OC3(CO)OC(CO)C(O)C3O)C(O)C(O)C2O)ccc1O (configuration not stated),activity,[1],-68.2%
same,"activity change, negative = inhibition",[2],-1.33% [at 29.8 µM]
same,activity,[3],-1.16%
same,activity,[4],3.04%
O=C(/C=C/c1ccccc1)OC[C@H]1O[C@@H](OC(=O)c2cc(O)c(O)c(O)c2)[C@H](O)[C@@H](O)[C@@H]1O,activity,[1],-76.6%
same,"activity change, negative = inhibition",[2],-1.37% [at 29.8 µM]
same,activity,[3],-4.41%
same,activity,[4],-0.813%
COc1cc(C2Oc3c(OC)cc(CCCO)cc3C2CO)ccc1O (configuration not stated),activity,[1],-80.9%
same,"activity change, negative = inhibition",[2],-2.79%
same,activity,[3],-9.4%
same,activity,[4],-8.69%
CC1=C2CC3C(CCC3(C)O)C(C)(O)CC2OC1=O (configuration not stated),activity,[1],-78.6%
same,"activity change, negative = inhibition",[2],0%
same,activity,[3],0%
same,activity,[4],0%
CC1(CO)CC(O)C2(C)CCC3(C)C(=CCC4C5(C=O)CCC(OC6OC(C(=O)O)C(O)C(O)C6OC6OC(C(=O)O)C(O)C(O)C6O)C(C)(C)C5CCC43C)C2C1 (configuration not stated),activity,[1],-73.8%
same,"activity change, negative = inhibition",[2],0.442% [at 19.1 µM]
same,activity,[3],-0.108%
same,activity,[4],1.8%

# Reference: PubChem BioAssay (NCATS)
